Inconclusive results are not listed. Calls of active or inactive are those of the source. Unless noted, calls come from the whole dose curve; as a rule, active = well fitted curve in the direction sought with a large enough effect in the repeat runs; inconclusive = weak or mixed curves; inactive = no such curve, though single readings can be large; an effect the other way counts as inactive or inconclusive.
Assays:
[1] = qHTS assay for small molecules that induce genotoxicity in human embryonic kidney cells expressing luciferase-tagged ATAD5 (AID 651632); note: nearly all actives have a fitted effect of over 15% in size
Method in brief: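 DMSO vehicle served as the control. HEK293T reporter cells, 16 hr at 37C, then 30 min Amplite at room temperature; ATAD5 induction is measured as luciferase activity.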

[2] = qHTS assay for small molecule agonists of the p53 signaling pathway - cell viability (AID 651633; calls by dose curve;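 note: p53RE-bla HCT reporter cells with a stable beta-lactamase p53 reporter; series mostly up to about 83 µM; nearly all actives have a fitted effect of over 30% in size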)
Method in brief: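 p53RE-bla cells, seeded at 4,000 per well and rested 5 h at 37 C/5% CO2, received compounds in DMSO for 16 h at 37 C. CellTiter-Glo was then added, and luminescence was read after 30 min at room temperature to gauge cytotoxicity.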

[3] = qHTS assay for small molecule disruptors of the mitochondrial membrane potential - cell viability (AID 720634; calls by dose curve;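 note: human HepG2 liver cancer cells; series mostly up to about 83 µM; nearly all actives have a fitted effect of over 20% in size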)
Method in brief: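 Viability of HepG2 cells is scored from ATP content by luminescence; cells are exposed to compound for 1 hr at 37 C and 5% CO2, then dosed with m-MPI dye before the CellTiter-Glo reagent.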

[4] = qHTS assay for small molecule disruptors of the mitochondrial membrane potential (AID 720635); note: potency is the fitted concentration of half-maximal effect
Method in brief: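 HepG2 cells (2,000/well) attached overnight at 37C, then took compound for 1 hr at 37C, 5% CO2. Mito-MPS dye was added for 30 min; fluorescence was read at 490/535 nm (monomers) and 540/590 nm (aggregates).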

[5] = qHTS assay to test for compound auto fluorescence at 590 nm (red) in HepG2 cells (AID 720674)
Method in brief: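 Rose Bengal sodium served as the red fluorophore standard. HepG2 monolayers (overnight attachment, MEM with 10% FBS) were exposed to test compounds for 1 hr at 37 C and read at Ex 540/Em 590 nm.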

[6] = qHTS assay to test for compound auto fluorescence at 535 nm (green) in HepG2 cells (AID 720675)
[7] = qHTS assay to test for compound auto fluorescence at 460 nm (blue) in HEK293 cells (AID 720678)
Method in brief: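 Blue read-out at excitation 405 nm and emission 460 nm follows overnight compound exposure of HEK293 cells at 37C in 5% CO2. Activity is given as auto fluorescence equivalency to triamterene.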

[8] = qHTS assay to test for compound auto fluorescence at 590 nm (red) in HEK293 cells (AID 720679)
Method in brief: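 Red channel, Ex/Em 540/590nm; signal expressed as equivalency to Rose Bengal sodium. HEK293, 2,000 cells/well, 10% dialyzed FBS; 23 nL compound pinned after 4-5 hr attachment; overnight 37C/5% CO2 before reading.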

[9] = qHTS assay to test for compound auto fluorescence at 535 nm (green) in HEK293 cells (AID 720680)
[10] = qHTS assay to test for compound auto fluorescence at 460 nm (blue) in HEK293 cell free culture (AID 720681)
Method in brief: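 Test compounds were pinned into cell-free culture medium (DMEM with 10% FBS) and fluorescence was read directly at Ex/Em 405/460 nm. Signals were expressed as fluorescence equivalents of triamterene, with DMSO vehicle as control.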

[11] = qHTS assay to test for compound auto fluorescence at 535 nm (green) in HEK293 cell free culture (AID 720682)
Method in brief: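 Compounds were pin-transferred into cell-free DMEM with 10% FBS, and green fluorescence was read at excitation 485 nm and emission 535 nm. Intensities were expressed as fluorescein-equivalent values.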

[12] = qHTS assay to test for compound auto fluorescence at 590 nm (red) in HEK293 cell free culture (AID 720683)
Method in brief: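 Tox21 10K library compounds were pinned into cell-free DMEM with 10% FBS and fluorescence was read at excitation 540 nm. Activity is expressed as Rose Bengal sodium equivalency.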

[13] = qHTS assay to test for compound auto fluorescence at 460 nm (blue) in HepG2 cell free culture (AID 720685)
Method in brief: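 Cell-free plates of MEM plus 10% FBS received 23 nL compound or DMSO vehicle; blue-channel (405/460 nm) intensity scored against triamterene as reference fluorophore.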

[14] = qHTS assay to test for compound auto fluorescence at 535 nm (green) in HepG2 cell free culture (AID 720686)
[15] = qHTS assay to test for compound auto fluorescence at 460 nm (blue) in HepG2 cells (AID 720687)
Method in brief: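 Cells (2,000/well in MEM with 10% FBS) attached overnight at 37 C, then were exposed to compound or DMSO for 1 hr at 37 C, 5% CO2. Fluorescence read at Ex/Em 405/460 nm, expressed as triamterene-equivalent signal.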

[16] = molecular target: Glucocorticoid receptor (Homo sapiens) (UniProt P04150); test: qHTS assay to identify small molecule agonists of the glucocorticoid receptor (GR) signaling pathway (AID 720691; active = well fitted activation curve with a large enough effect in the signal ratio in the repeat runs, not every such curve was filed as active; the % refers to the signal ratio)
Glucocorticoid receptor (Homo sapiens), sequence (P04150 whole entry, looked up): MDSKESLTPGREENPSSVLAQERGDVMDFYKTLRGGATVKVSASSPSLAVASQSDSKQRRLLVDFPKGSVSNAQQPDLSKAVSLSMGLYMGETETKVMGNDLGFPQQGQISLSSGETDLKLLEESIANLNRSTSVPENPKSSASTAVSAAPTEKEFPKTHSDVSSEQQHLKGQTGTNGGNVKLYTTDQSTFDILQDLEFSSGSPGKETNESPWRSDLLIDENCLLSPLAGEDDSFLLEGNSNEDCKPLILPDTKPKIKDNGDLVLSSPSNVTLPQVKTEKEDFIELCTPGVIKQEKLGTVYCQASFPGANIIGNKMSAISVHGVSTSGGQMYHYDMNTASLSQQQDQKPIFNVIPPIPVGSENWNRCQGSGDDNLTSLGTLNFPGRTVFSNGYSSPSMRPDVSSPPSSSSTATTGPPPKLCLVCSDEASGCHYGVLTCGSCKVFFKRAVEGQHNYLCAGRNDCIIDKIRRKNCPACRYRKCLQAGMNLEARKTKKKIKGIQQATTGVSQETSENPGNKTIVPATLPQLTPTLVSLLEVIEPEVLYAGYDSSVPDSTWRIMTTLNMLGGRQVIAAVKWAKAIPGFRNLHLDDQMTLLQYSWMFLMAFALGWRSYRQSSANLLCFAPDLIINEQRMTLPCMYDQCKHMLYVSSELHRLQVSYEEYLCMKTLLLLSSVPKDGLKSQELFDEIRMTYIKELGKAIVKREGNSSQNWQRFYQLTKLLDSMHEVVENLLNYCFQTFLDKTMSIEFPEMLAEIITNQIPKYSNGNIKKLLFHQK
Method in brief: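 Compounds in DMSO, alongside positive controls, were added to GR-bla HeLa reporter cells and incubated 18 h at 37 C; GRE-driven beta-lactamase was detected by fluorescence after 2 h with FRET substrate at room temperature.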

[17] = qHTS assay to test for compound auto fluorescence at 590 nm (red) in HepG2 cell free culture (AID 720684)
Method in brief: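 Readout: intrinsic compound fluorescence at 590 nm emission after 540 nm excitation, scaled to Rose Bengal sodium. Matrix was cell-free MEM with 10% FBS; DMSO vehicle wells served as control.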

[18] = molecular target: Glucocorticoid receptor (Homo sapiens) (UniProt P04150); test: qHTS assay to identify small molecule antagonists of the glucocorticoid receptor (GR) signaling pathway (AID 720692; active = well fitted inhibition curve with a large enough effect in the signal ratio in the repeat runs, not every such curve was filed as active; the % refers to the signal ratio)
Method in brief: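 In a 1536-well cell format, compounds were added 4 h after seeding GR-bla HeLa cells, together with dexamethasone at 5 nM final; reporter activity was measured by FRET-substrate fluorescence following 18 h at 37 C.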

[19] = qHTS assay for small molecules that induce genotoxicity in human embryonic kidney cells expressing luciferase-tagged ATAD5 - cell viability (AID 651634; calls by dose curve; note: nearly all actives have a fitted effect of over 25% in size)
Method in brief: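 Here HEK293T cells with the ATAD5 luciferase reporter are incubated with test compounds for 15.5 hr, and cytotoxicity is then gauged by measuring protease activity in live cells using fluorescence.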
% is set by controls: 0 for no effect and ±100 for the full control effect.

COc1ccc(/C=C/C(=O)c2ccc(OC)cc2OC)cc1
active: Potency [4] 13.3 µM
inactive: Potency [1] | Potency [2] | outcome [3] | outcome [5] | outcome [6] | Potency [7] | outcome [8] | outcome [9] | Potency [10] | outcome [11] | outcome [12] | Potency [13] | outcome [14] | Potency [15] | Potency [16]

Cc1ccc(Nc2c(F)cccc2Cl)c(CC(=O)O)c1
inactive: Potency [1] | Potency [2] | outcome [3] | outcome [5] | outcome [6] | Potency [7] | outcome [8] | outcome [9] | Potency [10] | outcome [11] | outcome [12] | outcome [17] | Potency [13] | outcome [14] | Potency [15] | Potency [16] | Potency [18]

O=C(O)CO
inactive: Potency [1] | Potency [2] | outcome [3] | outcome [5] | outcome [6] | Potency [7] | outcome [8] | outcome [9] | Potency [10] | outcome [11] | outcome [12] | outcome [17] | Potency [13] | outcome [14] | Potency [15]

CCCCCCCC(=O)Oc1c(Br)cc(C#N)cc1Br
active: Potency [4] 12.1 µM
inactive: Potency [1] | Potency [2] | outcome [5] | outcome [6] | Potency [7] | outcome [8] | outcome [9] | Potency [10] | outcome [11] | outcome [12] | outcome [17] | Potency [13] | outcome [14] | Potency [15] | Potency [16]

CC(C)(C)CCCCCCOC(=O)c1ccccc1C(=O)OCCCCCCC(C)(C)C
inactive: Potency [1] | Potency [19] | outcome [3] | outcome [5] | outcome [6] | Potency [7] | outcome [8] | outcome [9] | Potency [10] | outcome [11] | outcome [12] | Potency [13] | outcome [14] | Potency [15] | Potency [16]

CC(C)OC(=O)c1ccccc1C(=O)OC(C)C
inactive: Potency [1] | Potency [2] | outcome [3] | Potency [4] | outcome [5] | outcome [6] | Potency [7] | outcome [8] | outcome [9] | Potency [10] | outcome [11] | outcome [12] | Potency [13] | outcome [14] | Potency [15] | Potency [16] | Potency [18]

O=C1[C@@H]2[C@H]3CC[C@H](C3)[C@@H]2C(=O)N1CCCCN1CCN(c2ncccn2)CC1
inactive: Potency [1] | Potency [2] | outcome [3] | Potency [4] | outcome [5] | Potency [7] | outcome [8] | outcome [9] | Potency [10] | outcome [11] | outcome [12] | outcome [17] | Potency [13] | outcome [14] | Potency [15] | Potency [16] | Potency [18]

CC1=CC[C@@H]2C[C@H]1C2(C)C
inactive: activation [1] -0.905% [at 17.9 µM] | activity change, negative = cytotoxicity [2] 5.84% [at 17.9 µM] | fluorescence, relative to Rose Bengal [5] -0.0358% [at 18.6 µM] | fluorescence, % of fluorescein control [6] 0.0991% [at 18.6 µM] | fluorescence, % of triamterene [7] -0.0033% [at 18.6 µM] | fluorescence, % of fluorescent control [8] -0.712% [at 18.6 µM] | fluorescence, % of fluorescent control [10] 0.0118% [at 18.6 µM] | activity change [11] -0.0302% [at 18.6 µM] | fluorescence, % of fluorescent control [12] 0.0507% [at 18.6 µM] | fluorescence, % of Rose Bengal [17] 0.0249% [at 18.6 µM] | fluorescence, % of fluorescent control [13] 0.0508% [at 18.6 µM] | fluorescence, % of fluorescein control [14] 0.0311% [at 18.6 µM] | fluorescence, % of fluorescent control [15] -0.0004% [at 18.6 µM]

CCN(CC)CCOc1ccccc1C(=O)CCc1ccccc1
inactive: Potency [1] | Potency [2] | outcome [3] | outcome [5] | Potency [7] | outcome [8] | outcome [9] | Potency [10] | outcome [11] | outcome [12] | outcome [17] | Potency [13] | outcome [14] | Potency [15]

CC(C)c1ccc(C(=O)N=C(N)N)cc1S(C)(=O)=O
inactive: Potency [1] | Potency [2] | outcome [3] | Potency [4] | outcome [5] | outcome [6] | Potency [7] | outcome [9] | Potency [10] | outcome [11] | outcome [12] | outcome [17] | Potency [13] | outcome [14] | Potency [15] | Potency [16] | Potency [18]
